# Rab9 prom act – Rab9 promoter activation. Huh7 Rab9 promoter-luciferase reporter, luminescence, 24 h. 320,000 tested, 2.8% active. Potency, µM (series often up to 9.22 µM), for the others: at the top dose activation, negative = inhibition, most hits filed as activators; also: % of control where 0% means no effect; nearly all actives have a fitted effect of over 60% in size
#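 Huh7 cells stably carrying a Rab9 promoter-luciferase reporter, 1500 cells per well in OP-MEM I with 10% FBS, treated with compound 24 hours at 37C. Luciferase activity read by luminescence after 10 minutes with Amplite reagent.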
# ELG1 repair inh – blocks ELG1-dependent DNA repair in HEK293T cells; HEK293T ELG1-luciferase reporter, luminescence, 16 h; DNA damage induced by 5-fluorouridine; 330,000 tested, 2.3% active; Potency, µM (doses to about 46.1 µM), without a hit: top-dose activity change, negative = inhibition, usual class: inhibitors; also: % is scaled to controls: 0 for no effect and ±100 for the full control effect; nearly all actives have a fitted effect of over 55% in size
#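 In this reporter screen, reduction of luminescence relative to DMSO vehicle indicated activity. Compounds and 5-fluorouridine were added together to 2,000 cells per well, incubated for 16 hr at 37 °C, then developed with ONE-Glo.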
# FLuc modulator – firefly luciferase modulation, counter-screen for miR-21 project. AID 588342. purified FLuc, Km substrates, luminescence inhibition. Potency, µM (top dose mostly 57.5 µM), for the others: at the highest dose activity change, negative = inhibition, most hits filed as inhibitors. P08659. 360,000 tested, 6.9% active;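 also: plate controls were vehicle for no effect and reference inhibitor for full effect; nearly all actives have a fitted effect of over 55% in size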
# Target sequence (P08659 whole entry, looked up): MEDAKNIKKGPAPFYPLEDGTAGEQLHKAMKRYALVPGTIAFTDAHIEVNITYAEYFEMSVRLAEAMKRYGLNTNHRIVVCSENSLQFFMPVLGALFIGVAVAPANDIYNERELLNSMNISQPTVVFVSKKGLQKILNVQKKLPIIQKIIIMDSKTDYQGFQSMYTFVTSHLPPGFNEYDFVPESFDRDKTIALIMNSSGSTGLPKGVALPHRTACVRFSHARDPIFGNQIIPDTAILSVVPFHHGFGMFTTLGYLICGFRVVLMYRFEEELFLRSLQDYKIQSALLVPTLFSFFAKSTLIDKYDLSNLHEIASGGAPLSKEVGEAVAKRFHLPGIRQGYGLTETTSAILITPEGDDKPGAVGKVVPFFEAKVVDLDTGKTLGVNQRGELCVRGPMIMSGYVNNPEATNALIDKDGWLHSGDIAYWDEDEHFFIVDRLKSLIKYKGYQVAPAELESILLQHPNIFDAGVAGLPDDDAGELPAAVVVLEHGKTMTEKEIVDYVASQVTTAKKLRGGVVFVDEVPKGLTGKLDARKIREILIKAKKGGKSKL
#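 Purified P. pyralis luciferase (10nM final) with 10uM D-luciferin and 10uM ATP (Km levels) in 50mM Tris acetate pH 7.5, 10mM Mg acetate, 0.01% Tween-20, 0.05% BSA; qHTS 6-point titration, ~60 µM downward; luminescence read.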
# NPC1 prom act – activators of NPC1 promoter. Huh7 NPC1 promoter luciferase reporter, 24 h. Potency, µM (highest dose often 9.22 µM), for inactives: at the top dose activation, most hits filed as activators. 320,000 tested, 2.4% active. AID 485313; also: % of control where 0% means no effect; nearly all actives have a fitted effect of over 60% in size
#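 Quantitative HTS used a cell-based reporter: Huh7 cells stably bearing the NPC1 promoter upstream of luciferase were treated with compounds for 24 h, and promoter activation was read as luminescence.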
# SMN2 splice enh – increases expression of the SMN2 splice variant; HEK293 SMN2-luciferase splicing reporter, luminescence, 30-36 h; Potency, µM (highest dose often 46.1 µM), without a hit: at the top dose activity change, positive = activation, usual class: activators; 210,000 tested, 2.8% active; AID 1458; also: % of control where 0% means no effect; nearly all actives have a fitted effect of over 55% in size
#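 HEK293 cells carry an SMN2 […]–luciferase reporter in which exon 7 inclusion puts luciferase in frame. Cells were plated 10-12 h before compound addition, then incubated 30-36 h at 37C. ONE-Glo luminescence was read; sodium butyrate at 4.5 mM final served as control.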
# ELG1 genotoxic – inducers of genotoxicity in HEK293T ELG1-luciferase cells. HEK293T ELG1-luciferase reporter, luminescence, 16 h. AID 504466. Potency, µM (top dose mostly 46 µM), for inactives: at the top dose activity change, positive = activation, hits mostly activators. 330,000 tested, 1.3% active; also: % of control where 0% means no effect; nearly all actives have a fitted effect of over 60% in size
#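 Genotoxic stress is detected as increased luminescence from luciferase-tagged ELG1 in HEK293T cells, measured with ONE-Glo after a 16 hr treatment at 37 °C.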
# Active calls of the source: *; ? = inconclusive; . = no result given; [ ] = dose if it differs, or a comment. Compounds with a hit are over-represented: about 9.3% of the library has one in this group of screens. Calls follow the shape of the dose curve; as a rule, active = well fitted curve in the direction sought with a large enough effect; inconclusive = small, poorly fitted or top-dose-only effect, or another doubt; inactive = no such curve, though single readings can be large; an effect the other way counts as inactive or inconclusive. Potency is read from the fitted curve at half-maximal effect.
SMILES,Rab9 prom act,ELG1 repair inh,FLuc modulator,NPC1 prom act,SMN2 splice enh,ELG1 genotoxic
CCNc1nnc(-c2ccc(C)cc2)o1,4µM*,?,15µM*,3.5µM*,24%,?
COc1c(C)cc(C(=O)C2CCCN(Cc3cnc(N4CCOCC4)s3)C2)cc1C (centres undefined),-7%,21µM*,-2%,-3%,-26%,-5%
CC(=O)Nc1nc2cc3c(cc2s1)OCCO3,1.4µM*,?,7.6µM*,1.6µM*,.,?
CCCCSc1nsc(NC(C)=O)n1,1.4µM*,?,11µM*,2.2µM*,18µM*,?
COc1ccc(NC(=O)CSc2nc3ccccc3c(=O)n2CCC(=O)NC2CCCCC2)c(OC)c1,.,.,2%,.,.,.
COc1cccc(NC(=O)N2CCN(c3cccc(C)c3C)CC2)c1,3%,18%,15µM*,18%,2%,?
CCOc1ccc2nc(NS(=O)(=O)Cc3ccccc3)sc2c1,12%,?,27µM*,-20%,5%,21µM*
CN1C(=O)Cc2cc(S(=O)(=O)CCC(=O)Nc3cccc(C(F)(F)F)c3)ccc21,.,.,-1%,.,.,.
Cc1ccc(/C=N/NC(=S)N2CCOCC2)cc1,5%,?,15µM*,12%,34%,?
Oc1ccc(/C=N/Nc2ccc(C(F)(F)F)cn2)c(O)c1,12%,?,12µM*,-21%,.,?
COC(=O)c1cc(C(=O)c2cc(F)ccc2O)cn2c(=O)c3c(C)c(C)sc3nc12,-1%,?,?,-2%,.,-5%
C[C@H](NC(=O)[C@@H]1Cc2ccccc2CN1)C(=O)Nc1ccc2c(c1)OCO2,2%,29%,-6%,9%,.,5%
O=C(Nc1nccs1)c1ccc(Br)cc1,2.2µM*,?,9.5µM*,2.5µM*,.,?
N#CCSc1nc2ccccc2c2nc3ccccc3n12,0%,21µM*,-8%,-2%,0%,-15%
Cn1c(-c2ccc3ccccc3n2)[n+](C)c2ccccc21,-31%,?,21µM*,-12%,.,-3%
O=c1[nH]c2[nH]c(=S)[nH]c(=S)c2[nH]1,.,.,.,.,-5%[9.22 µM],.
CCOC(=O)c1cccc(NC(=O)C(CC(C)C)N2Cc3ccccc3C2=O)c1 (centres undefined),.,.,-5%,.,.,.
Cc1ccc(C)c(/C=C2\N=C(c3ccccc3F)OC2=O)c1,6%,-10%,?,-8%,.,2%
O=C(NCCS(=O)(=O)N1CCN(c2ccccc2)CC1)C1CCCC1,2%,2%,2%,-4%,.,0%
CCOC(=O)c1sc(N2N=C(C)C(N=Nc3cccc(C)c3)C2=O)nc1C (centres undefined),15%,11%,6.7µM*,21%,.,-3%
CC(=O)Nc1ccc(SC[C@H](C)CN2CC[C@H](O)CCC2=O)cc1,-4%,?,0%,11%,.,5%
COc1ccc(C(=O)Oc2cccc(/C=N/NC(N)=S)c2)cc1,12%,1%,12µM*,20%,?,4%
CC(On1c(-c2ccccc2)nc2ccc(Cl)cc21)C(=O)O (centres undefined),9%,?,?,-3%,8%,6%
CCN(CC)S(=O)(=O)c1ccc2c(c1)N(CC(=O)Nc1ccc(F)cc1F)C(=O)C1CCCN21 (centres undefined),.,.,1%,.,.,.
COc1ccc2nc(-c3ccccn3)[nH]c2c1,2µM*,?,6.7µM*,1.3µM*,.,5.2µM*
SMILES,Rab9 prom act,ELG1 repair inh,FLuc modulator,NPC1 prom act,SMN2 splice enh,ELG1 genotoxic
COc1ccc(CNC(=O)c2cc(COc3c(F)cccc3F)on2)cc1OC,-1%,?,-5%,-3%,.,-5%
C[C@H](CO)N1C[C@H](C)[C@@H](CN(C)S(=O)(=O)c2ccccc2)Oc2ccc(NC(=O)Nc3ccc(C(F)(F)F)cc3)cc2C1=O,.,21µM*,.,.,.,-14%
COc1ccc2nc(NC(=O)C3CCCN(S(=O)(=O)c4cccc5nsnc45)C3)sc2c1 (centres undefined),-7%,12µM*,1%,-1%,7%,-33%
CC(C)Cn1c(=O)c2sccc2n2c(CCCC(=O)N3CCN(c4ccc(F)cc4)CC3)nnc12,.,.,-2%,.,.,.
NC(C(=O)O)c1cc(O)cc(O)c1 (centres undefined),.,.,.,.,-1%,.
Cc1cc(N(C)/N=C/c2ccccc2)nc(-c2ccccc2O)n1,-1%,-11%,-15%,-1%,.,-8%
COc1ccc2oc(=O)c(C(=O)Nc3ccc(C(=O)O)cc3)cc2c1,.,.,6.7µM*,.,-1%,.
Cc1ccc2[nH]c(C(=O)N/N=C/c3ccccc3C(=O)O)c(-c3ccccc3)c2c1,-11%,?,?,-3%,.,-3%
CCN(CC)CCn1c(-c2ccccc2)nc2c(NCCO)nc(C)nc21,.,.,.,.,2%,.
Cc1ccc(C)n1-c1cccc(S(=O)(=O)N2CCOCC2)c1,-6%,?,3%,-11%,15%,26µM*
CC(C)(C)c1ccc(-c2nc(O)c(CC(=O)O)s2)cc1,17%,?,1.9µM*,-2%,.,3%
Cc1ccc2[nH]c3c(c2c1)CCc1cn[nH]c1-3,?,14%,11µM*,?,7%,0%
CCOC(=O)C1=C(C)NC2=C(C(=O)c3ccccc32)C1c1ccc([N+](=O)[O-])o1 (centres undefined),0%,?,-8%,0%,.,-6%
CCOc1ccc(N(CC(=O)NCCSCc2ccccc2)S(=O)(=O)c2ccccc2)cc1,-1%,9%,-1%,-1%,.,-19%
O=C(NNc1nc2ccccc2s1)Nc1ccccc1,?,?,?,3.2µM*,14µM*,?
Cc1cc2nc(/C=C/c3nc4cc(C)c(C)cc4[nH]3)[nH]c2cc1C,6%,?,?,-3%,.,0%
Cc1nc(Nc2ccccc2)sc1C(=O)c1ccccc1,3.5µM*,?,21µM*,?,.,13%
